Reference: PubChem BioAssay AID686979 (National Center for Advancing Translational Sciences (NCATS), 2013)
“And” between values parts separate entries of the source, which are not always exact repeats. Equal values may be shown once. The campaign covered roughly 420,000 compounds. About 50,000 (12%) were called active. Roughly 26% stayed inconclusive and do not appear here. Calls come from the whole dose curve; as a rule, active = well fitted inhibition curve with a large enough effect; inconclusive = small, poorly fitted or top-dose-only effect; inactive = flat fitted curve, though single readings scatter. What follows is part of a selection rich in actives, with near analogues and random picks from the rest. More than one record can exist for a structure, and the calls need not agree.

Test: qHTS for Inhibitors of human tyrosyl-DNA phosphodiesterase 1 (TDP1): qHTS in cells in presence of CPT; note: nearly all actives have a fitted effect of over 55% in size
Details: chicken DT40 Tdp1-/-;hTDP1 cells + 20 nM CPT, ATP luminescence, 48 h; series mostly up to 46.2 µM; activity change, negative = growth inhibition: at the top concentration
Summary of the method: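 Cell growth measured by CellTiter-Glo luminescence after a minimum 48 h, 37 C compound exposure with 20 nM CPT in Tdp1-knockout DT40 cells stably expressing hTDP1, seeded 400/well; qHTS titration format.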
% is set by controls: 0 for no effect and ±100 for the full control effect; potency is the fitted concentration of half-maximal effect.

Row | SMILES | activity change, negative = growth inhibition | Potency
1 | Cc1ccc(-c2nc3ccc(Cl)cn3c2Cc2ccccc2)cc1 |  | 20.6 µM (active)
2 | CCOC(=O)C1CCCN(C(=O)C2CCN(c3nnc(-n4cccc4)s3)CC2)C1 (centres undefined) | -2.31% (inactive) | 
3 | O=C(c1cc(Cl)cc(Cl)c1)N1CCC(=O)N(C(COCc2ccccc2)Cc2ccccc2)CC1 (centres undefined) |  | 13 µM (active)
4 | Cc1ccc(F)cc1NC(=O)N1CCCN(c2ccc(C(F)(F)F)cn2)CC1 |  | inactive
5 | CCCOc1ccc(Cc2c(O)nc(SC)[nH]c2=O)cc1C | -3.97% (inactive) | 
6 | CCOc1ccc(/C(O)=C2\C(=O)C(=O)N(c3ccc(OC)cc3)C2c2ccccc2[N+](=O)[O-])cc1 (centres undefined) | -12.9% (inactive) | 
7 | COc1ccc(NC(=O)c2ccc3nc(CCc4ccccc4)oc3c2)c(OC)c1 | -26.7% (inactive) | 
8 | Cc1ccc(OCC(=O)Nc2ccc(S(=O)(=O)Nc3ccccn3)cc2)cc1 | -5.79% (inactive) | 
9 | COc1ccc(Nc2cc(Cl)ccc2C(=O)O)cn1 | -2.52% (inactive) | 
10 | CCn1c(C)nc2cc(C(=O)NNS(=O)(=O)c3ccc(C)cc3C)ccc21 | -15.2% (inactive) | 
11 | COc1ccc(/C=N/Nc2ccccc2C(=O)O)cc1 | -1.82% (inactive) | 
12 | Cc1ccc(C(=O)NC(=S)NCc2cccnc2)cc1 | -16% (inactive) | 
13 | O=C(COc1ccccc1)N1CCN=C1SCc1cccc(F)c1 | -17.8% (inactive) | 
14 | Cn1c(N)cc(=O)n(C)c1=S | -6.81% (inactive) | 
15 | Cc1c(Br)ccc(NC(=O)COc2ccccc2C(N)=O)c1C | -28.1% (inactive) | 
16 | CCC(C)NC(=O)c1cc(Cl)ccc1OC (centres undefined) | -7.43% (inactive) | 
17 | Cc1ccc2oc(=O)c3cnn(CC(=O)N4CCN(c5ccccn5)CC4)c3c2c1 | -12.3% (inactive) | 
18 | COc1ccc2c(c1)c1ncn(Cc3ccccn3)c(=O)c1n2C | -5.08% (inactive) | 
19 | C=CC(=O)c1ccc2ccccc2c1 |  | 2.91 µM (active)
20 | CCC1OC(C2CC2)CC2=C1C(=O)OC(C)(C)O2 (centres undefined) | -4.59% (inactive) | 
21 | COc1ccc2[nH]c3c(c2c1)CCN1C(=O)C(CC(=O)NCCCN(C)C)C[C@H](C(=O)N2CCOCC2)[C@@]31CCC1CCCC1 (some centres undefined) | -11.2% (inactive) | 
22 | CCOC(=O)CSC1=N/C(=C/c2ccc(-n3cncn3)cc2)C(=O)N1C(C)=O |  | 20.6 µM (active)
23 | CCOC(=O)N1CCN(C(c2ccnc3ccccc23)c2nnnn2-c2c(C)cccc2C)CC1 (centres undefined) | -13.3% (inactive) | 
24 | CCC(C)Cn1c(O)cc2nn(-c3nc4ccccc4s3)c(=O)c-2c1C (centres undefined) |  | 14.6 µM (active)
25 | CC(C)CN1CC(C)C(=O)N(c2ccccc2)C1=S (centres undefined) | -13.8% (inactive) | 
26 | Cc1nonc1NC(=O)c1oc2ccccc2c1C | -11% (inactive) | 

Row | SMILES | activity change, negative = growth inhibition | Potency
27 | Fc1ccccc1Cc1ccc(Cl)nn1 | 1.4% (inactive) | 
28 | COc1ccc(-n2nc(C(=O)NCC(=O)N3CCCCCC3)c3ccccc3c2=O)cc1Cl |  | 18.4 µM (active)
29 | CCCCOc1ccc(C(=O)Nc2cccc(-c3nc4ccccc4o3)c2C)cc1 | -29.3% (inactive) | 
30 | C=CCOC(=O)C1=C[C@H](c2ccc(Br)cc2)C[C@H](OCCCCO)O1 | -10.5% (inactive) | 
31 | Cc1ccc(NC(=O)c2cccc(N(C)C)c2)cc1NC(=O)c1ccc(O)cc1 |  | inactive and 29.9 µM (active)
32 | CCOc1ccc(CNC(=O)Cn2cc3c(n2)-c2c(oc(C(=O)N4CCCC4)c2C)CC3)cc1 |  | 29.1 µM (active)
33 | Brc1ccc(CN2CC[C@H]3C=CCc4cccc(c43)C2)cc1 |  | 14.1 µM (active)
34 | CC1CCN(S(=O)(=O)c2ccc3[nH]c(=O)ccc3c2)CC1 | -2.79% (inactive) | 
35 | CCc1ccccc1NC(=S)Nc1cc(OC)c(NC(=O)C(C)C)cc1OC | -4.59% (inactive) | 
36 | N#Cc1ccccc1NC(=O)c1cccc(COc2ccc(Cl)cc2Cl)c1 | -5.45% (inactive) | 
37 | Cc1c(CC(=O)NCCCCCC(=O)O)c(=O)oc2cc3occ(-c4ccccc4)c3cc12 | 11.6% (inactive) | 
38 | COc1ccccc1C(=O)NC(=S)Nc1ccc(N2CCOCC2)cc1 | -15.4% (inactive) | 
39 | CC(C)Oc1ccc(CCC(=O)NNC(=S)NCc2ccccc2)cc1 | 4.02% (inactive) | 
40 | CN(Cc1nc(-c2cnccn2)no1)Cc1n[nH]c2c1CCCCC2 | -17.5% (inactive) | 
41 | C/C(=N\NC(=O)Cc1ccc(Br)cc1)c1cccnc1 | -24.7% (inactive) | 
42 | O=C(c1cccc(S(=O)(=O)Nc2ccccc2Cl)c1)N1CCN(C(=O)c2ccco2)CC1 | -7.9% (inactive) | 
43 | CC(=O)c1c(C)oc2ccc(NS(=O)(=O)c3ccc(C(=O)O)cc3)cc12 | 0.313% (inactive) | 
44 | O=S(=O)(c1cccc(C(F)(F)F)c1)N1CCN(c2nc(-c3cccs3)nc3ccccc23)CC1 | 4.24% (inactive) | 
45 | COc1ccc(CNC(=O)c2ccc3oc(C(C)C)nc3c2)cc1 | -27% (inactive) | 
46 | Cc1nn(Cc2ccc(F)cc2)c(C)c1NC(=O)c1noc2c1CCc1ccccc1-2 |  | 25.9 µM (active) and 4.61 µM (active)
47 | CCN1C(=O)[C@H]2[C@@H](c3ccc(SC4CCCCC4)c(OC)c3)N[C@@](Cc3ccccc3)(C(=O)OC)[C@H]2C1=O |  | 16.4 µM (active)
48 | COc1cccc(NC(=O)C2C(c3ccccc3)C2(Cl)Cl)c1 (centres undefined) |  | 29.1 µM (active)
49 | C[C@@H]1CN([C@@H](C)CO)S(=O)(=O)c2ccc(-c3ccc(C(=O)N(C)C)cc3)cc2O[C@@H]1CN(C)Cc1ccccc1C(=O)O | 9.29% (inactive) | 
50 | O=C(O)/C=C/c1cn(Cc2ccccc2)nc1-c1cccs1 | 1.59% (inactive) | 
51 | C/C(=N\NC(=O)c1ccc2ccccc2c1)c1cccnc1 | 2.16% (inactive) | 
52 | COc1ccc(Br)cc1/C=N/Nc1ccc(Cl)c(C(=O)O)c1 | 2.98% (inactive) | 

Row | SMILES | activity change, negative = growth inhibition | Potency
53 | CCCCCn1c(CCNC(=O)c2ccc(F)cc2)nc2ccccc21 |  | 23.1 µM (active)
54 | c1ccc(-n2nnnc2-c2cccnc2)cc1 | -7.87% (inactive) | 
55 | COc1ccc(S(=O)(=O)Nc2ccccc2C(=O)N2CCCC2)cc1C | 2.19% (inactive) | 
56 | Cc1ccccc1N1CCN(CCCN2C(=O)C3CCCCN3C2=O)CC1 (centres undefined) | -24.5% (inactive) | 
57 | COc1ccc(CNc2nc3c(c(=O)[nH]c(=O)n3C)n2Cc2ccccc2)cc1 | -0.57% (inactive) | 
58 | O=C(c1cc2ccccc2o1)N1CCN(S(=O)(=O)c2ccc(Cl)s2)CC1 |  | 18.4 µM (active)
59 | CC(C)Cn1cnc2c1c(=O)n(CC(=O)NN)c(=O)n2Cc1ccccc1 | -2.23% (inactive) | 
60 | C/C(=N\NC(=O)CCn1nc(C)cc1C)C(C)(C)C | 21.5% (inactive) | 
61 | COc1ccc(/C(N)=N/OC(=O)Cc2ccccc2)cc1 | 13.2% (inactive) | 
62 | COc1ccc(N2C(=O)C(Cc3ccccc3)NC2=S)cc1 (centres undefined) | 31.4% (inactive) | 
63 | Cn1c(=O)cc(OCC(=O)N2CCN(c3ccccc3)CC2)c2ccccc21 | -1.4% (inactive) | 
64 | C/C(CC(=O)NC(C)c1ccccc1)=N\NC(N)=S (centres undefined) | 3.94% (inactive) | 
65 | COc1cc(-c2nnc(NC(=O)C3=COCCO3)o2)cc(OC)c1OC | -0.0683% (inactive) | 
66 | CCOc1cc(/C=N/NC(=O)c2ccc(CSc3nncn3C)cc2)ccc1OCC(=O)N1CCOCC1 | 0.321% (inactive) | 
67 | S=c1[nH]nc(NCCc2ccccc2)s1 | -3.43% (inactive) | 
68 | Cc1ccc(N(NC(=O)C(C)(C)O)C(=O)c2ccccc2)cc1C | -9.93% (inactive) | 
69 | COc1cc(C2CC(=O)c3cnc(NC(C)=O)nc3C2)cc(OC)c1OC (centres undefined) | -14.6% (inactive) | 
70 | CNc1ccc(-c2nc(-c3ccco3)no2)cc1[N+](=O)[O-] | -19.2% (inactive) | 
71 | Cc1cccc(N(Cc2ccccc2)C(=O)c2cc(S(=O)(=O)N3CCOCC3)ccc2F)c1 |  | 18.4 µM (active)
72 | O=C(N/N=C/c1ccc([N+](=O)[O-])o1)c1cn(-c2ccccc2)nc1-c1ccc(F)cc1 |  | 7.31 µM (active)
73 | O=C(COc1ccc(S(=O)(=O)NCc2ccccc2)cc1)N1CCOCC1 | 0.118% (inactive) | 
74 | COc1ccc(CCC(=O)N2CCN(S(=O)(=O)c3ccc(OC)cc3)CC2)cc1 | -25.9% (inactive) | 
75 | O=C1N(c2ccc(Cl)cc2)C(c2ccc(Cl)cc2)N2CCCN12 (centres undefined) | 8.43% (inactive) | 
76 | Clc1ccc(CSc2nnc3c(n2)[nH]c2ccccc23)cc1 | -25% (inactive) | 
77 | Cc1cc(NC(=O)Nc2c[nH]c(=O)[nH]c2=O)ccc1Br | -16.6% (inactive) | 
78 | Cc1[nH]c(C)c(S(=O)(=O)N2CCN(c3cccc(C(F)(F)F)c3)CC2)c1C(=O)N1CCCCC1 |  | 14.6 µM (active)

Row | SMILES | activity change, negative = growth inhibition | Potency
79 | Cc1cc(C)cc(OCC(=O)Nc2nc(-c3ccc(F)cc3)ns2)c1 | -26.5% (inactive) | 
80 | Cc1nn(-c2ccccc2)c(C)c1NC(=O)COC(=O)c1cc(Cl)ccc1O | -1.94% (inactive) | 
81 | CCCCOc1ccc(C(=O)NCC(=O)OCC(=O)c2c(N)n(C)c(=O)n(C)c2=O)cc1 | 14.1% (inactive) | 
82 | COc1ccc(C(=O)C2CCCN(C(=O)c3cnsn3)C2)c(C)c1 (centres undefined) | -24.1% (inactive) | 
83 | COc1cc(C(=O)N2CCN(C(=O)COc3cccc(C)c3)CC2)cc(OC)c1OC | 10.3% (inactive) | 
84 | O=C(Nc1cccc(F)c1)N1CCC2(CC1)CCN(S(=O)(=O)c1ccccc1)CC2 | -27.3% (inactive) | 
85 | Cn1nc(-c2ccccc2)c2cc([N+](=O)[O-])ccc21 | -2.27% (inactive) | 
86 | CC1CCC2(CC1)NC(=O)N(CC(=O)c1ccc3c(c1)OCO3)C2=O (centres undefined) | 4.95% (inactive) | 
87 | Cc1ccc(CN2CCN(Cc3ccc4ncccc4c3)CC2CCO)cc1 (centres undefined) | -7.54% (inactive) | 
88 | NC(=O)NC(=O)CSc1nc2cc([N+](=O)[O-])ccc2n1-c1cccc(C(F)(F)F)c1 |  | 10.3 µM (active)
89 | Cc1noc(C)c1NC(=O)Nc1cccc2c1O[C@H](CN(C)C(=O)Nc1ccccc1)[C@@H](C)CN([C@H](C)CO)C2=O | -1.98% (inactive) | 
90 | CN(C)S(=O)(=O)c1cccc(NC(=O)Cc2ccsc2)c1 | -1.21% (inactive) | 
91 | CCCc1cc(=O)n2[nH]c(C)c(-c3ccc(Cl)cc3)c2n1 |  | 20.6 µM (active)
92 | COc1ccc(N2CCN(C(=O)c3cccs3)CC2)cc1 | -13.7% (inactive) | 
93 | COc1ccc(-n2c(SC)nc(O)cc2=O)cc1 | 3.21% (inactive) | 
94 | COc1ccccc1C(=O)OCc1cc(=O)n2nc(-c3cccs3)sc2n1 | -2.98% (inactive) | 
95 | Cc1noc(C)c1-c1nc(CSc2ccc(Cl)cc2)no1 | 8.49% (inactive) | 
96 | N#Cc1c(-c2ccc(F)cc2)cc(C2CC2)nc1SCC(=O)c1cccs1 | -0.343% (inactive) | 
97 | O=c1[nH]c(NCCO)nnc1Cc1ccc(Cl)cc1 | 0.596% (inactive) | 
98 | Cc1ccc(NS(=O)(=O)c2ccc(C(C)(C)C)cc2)cn1 | -4.37% (inactive) | 
99 | CC(=O)N1c2ccccc2CC1C(=O)N1CCN(c2ccc(F)cc2)CC1 (centres undefined) | -18.4% (inactive) | 
100 | Cc1ccc(NC(=O)C2(N3CCC3=O)CCCCC2)cc1 | 2.09% (inactive) | 
101 | Cc1ccc(CSc2nnc(-c3cnccn3)n2C)cc1 | 3.5% (inactive) | 
102 | CCC1(CC)Cc2ccccc2-c2nc3ccccc3c(=O)n21 |  | 18.4 µM (active)
103 | Clc1cc(NC2CCCCC2)ncn1 | -0.0944% (inactive) | 
104 | CCOc1ccc(N(CC)C(=O)c2cc3c(=O)oc4ccccc4c3s2)cc1 | -22.2% (inactive) | 
